USP10 block: human USP10 deubiquitinase inhibition; Q14694; purified USP10, Ub-rhodamine fluorescence, 60 min; inhibition, % at 20 µM; 1.1% of 47,000 active; AID 1645856
USP8 inh: blocks human USP8 ubiquitin-rhodamine cleavage. 4.2% of 47,000 active. AID 1645853. purified USP8, Ub-rhodamine cleavage fluorescence, 30 min. inhibition, % at 20 µM
USP7 inh: human USP7 deubiquitinase inhibition; Q93009; purified USP7, Ub-rhodamine cleavage fluorescence; inhibition, % at 20 µM; 0.3% of 47,000 active
UCHL1 inh: blocks human UCHL1 ubiquitin-rhodamine cleavage. P09936. purified UCHL1, Ub-rhodamine cleavage fluorescence. inhibition, % at 20 µM. 0.2% of 47,000 active. AID 1645859
Target sequence (P09936 whole entry, looked up): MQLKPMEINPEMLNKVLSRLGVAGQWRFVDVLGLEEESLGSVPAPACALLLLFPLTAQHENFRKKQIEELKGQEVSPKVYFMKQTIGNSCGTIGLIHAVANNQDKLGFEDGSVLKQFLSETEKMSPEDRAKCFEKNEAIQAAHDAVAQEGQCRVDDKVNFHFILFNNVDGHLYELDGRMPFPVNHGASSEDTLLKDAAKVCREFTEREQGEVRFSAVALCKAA
Hits are given with their value; . = inactive; / = no result shown. Hits are enriched below; roughly 5% of the tested compounds scored in any of these assays. Rule as the data show it: active = inhibition above about 30%; inactive = the rest.

SMILES	USP10 block	USP8 inh	USP7 inh	UCHL1 inh
COc1ccc(C(=O)c2c(C)n(C)c(=O)n(C)c2=O)cc1	.	.	.	.
Cn1c(=O)c2c(nc3n(CCO)c(-c4ccc(Cl)cc4)cn23)n(C)c1=O	.	.	.	.
Cc1ccc(S(=O)(=O)NCc2ccc(C(=O)NCCc3ccc(S(N)(=O)=O)cc3)cc2)cc1	49	63	.	.
CCc1ccccc1NC(=O)N1CCCC(CN2CCc3ccccc3C2)C1 (stereo unspecified)	.	.	.	.
O=C(CSc1ccc2nnc(-c3cccc(F)c3)n2n1)N1CCCc2ccccc21	.	38.5	.	.
O=C(O)c1cn(Cc2ccc(F)cc2)c(=O)c2ccccc12	.	.	.	.
CNC(=O)c1cc2nc(N(C)C)n(-c3ccc(OC)cc3)c2s1	.	78	.	.
COc1ccc(CC(=O)N2CCc3cc(-c4noc(C)n4)ccc32)cc1	.	.	.	.
Cc1ccc(C(=O)N2CCc3cc(-c4csc(NC(=O)Cn5nnc6ccccc65)n4)ccc32)cc1	.	57	.	.
COc1ccc(/C=C/C(=O)N2c3ccc(F)cc3CCC2C)cc1OC (stereo unspecified)	.	.	.	.
CSCCC(NC(=O)COc1ccc(Cl)cc1)c1nc2ccccc2[nH]1 (stereo unspecified)	.	.	.	.
N#Cc1ccc(OCC(=O)N2CCCC2c2ccc3c(c2)OCCCO3)cc1 (stereo unspecified)	.	.	.	.
O=C(Cn1c(-c2ccc(F)cc2)nc2ccccc21)NC1CCCCC1	.	34	.	.
Cc1c(C(=O)NCC(F)(F)F)nnn1-c1cccc2c1CCN(C1CCOCC1)C2	.	.	.	.
CC1CCCCN1c1nc(F)c2c(c1F)S(=O)(=O)CCN2Cc1ccccc1 (stereo unspecified)	.	89	.	.
Cn1c(COc2cccc3cccnc23)nnc1SCC(=O)c1ccc(Cl)cc1Cl	36.1	57.9	.	.
O=C(COc1ccccc1)Nc1cnc(-c2ccc(Cl)cc2)nc1	.	78	.	.
Cc1ccc(NS(=O)(=O)c2ccc3c(c2)NC(=O)CC(C)S3)cc1 (stereo unspecified)	.	.	.	.
Nc1c(-c2ccc(Cl)cc2)cnc2nc(Sc3ncc(C(F)(F)F)cc3Cl)nn12	.	35.3	.	.
Cc1ccc(Nc2nc(C(=O)NCc3ccc4c(c3)OCO4)cc3occc23)cc1Cl	.	76	.	.
COc1cccc(N2CCN(c3ccc4nnc(CCC(=O)N5CCCC5)n4n3)CC2)c1	.	.	.	.
Cc1nn(C)cc1C(C)NC(=O)c1cc2c(s1)CN(C1CC1)C2 (stereo unspecified)	.	31	.	.
NS(=O)(=O)c1ccc(CCNC(=O)c2nc(-c3ccccc3)n(-c3ccccc3)n2)cc1	.	.	.	.
COc1ccc(C2c3c(-c4ccccc4O)n[nH]c3C(=O)N2Cc2ccncc2)cc1OC (stereo unspecified)	.	.	.	.
O=C(COc1ccc2c3c(c(=O)oc2c1)CCC3)Nc1ccccc1N1CCOCC1	.	.	.	.
SMILES	USP10 block	USP8 inh	USP7 inh	UCHL1 inh
Cc1nn(-c2ccccc2)c2sc(C(=O)Nc3ccc(Br)c4cccnc34)cc12	.	.	.	.
Cc1nn(C)cc1NC(=O)Nc1ccc(F)cc1	.	.	.	.
CCOc1cccc2cc(-c3cc(=O)oc4cc(OC)ccc34)oc12	.	51	.	.
O=C(CSc1ccc2nnc(CCNS(=O)(=O)c3ccccc3)n2n1)N1CCCc2ccccc21	.	.	.	.
O=C(COc1ccc(Cl)cc1)Nc1ccc(-c2cn3cccnc3n2)cc1	.	53	.	.
CCCC[C@@H](C)/C=C(C)/C=C(\C)C(=O)NC1=C[C@](O)(/C=C/C=C/C=C/C(=O)NC2=C(O)CCC2=O)[C@@H]2O[C@@H]2C1=O	.	.	.	34.5
O=C(CNc1ccccc1N1CCOCC1)Nc1cc(S(=O)(=O)N2CCCCC2)ccc1Cl	.	.	.	.
Cc1ccc(NC(=O)Nc2ccc(C)n(CC(=O)Nc3ccccc3)c2=O)cc1	39.1	44.9	.	.
CC(OC(=O)c1ccc(N2CCCC2=O)cc1)C(=O)Nc1ccc2c(c1)OCO2 (stereo unspecified)	.	55.7	.	.
CS(=O)(=O)NC1CCCN(C(=O)Nc2cccc3ccccc23)C1 (stereo unspecified)	.	93.1	.	.
Cc1ccc(C(=O)O)cc1NC(=O)C(Sc1cccc(NC(=O)c2cccc(Cl)c2)c1)c1ccccc1 (stereo unspecified)	34.1	39.6	.	.
CCc1ccc(NC(=O)Cc2nnc3cc(-c4nc(C)no4)ccn23)cc1	56	84	44	.
COc1cccc(C2CC(c3ccc(F)cc3)=NC3(CCN(C)CC3)N2)c1O (stereo unspecified)	.	41	.	.
CCC(NC(=O)Cc1c(C)c2c(O)cc(C)cc2oc1=O)C(=O)O (stereo unspecified)	.	.	/	.
COCCN1C(=O)c2[nH]nc(-c3ccccc3O)c2C1c1cccc(OCc2ccccc2)c1 (stereo unspecified)	.	64.7	.	.
COc1ccc(Cn2cccc2-c2nc(C)no2)cc1	.	.	.	.
O=C(Nc1nc2ccccc2s1)C1CC(=O)N(c2ccccc2)C1 (stereo unspecified)	.	.	.	.
CCn1cc(Cn2cc(N)cn2)cn1	.	73	.	.
O=C(Nc1ccccc1C(=O)N1CCCC1)c1ccc(CN2CCc3ccccc3C2)cc1	.	40	.	.
Cc1cccc(-n2ccc(=O)c(-c3nc(-c4ccc(Cl)c(F)c4)no3)n2)c1	.	.	.	.
CNc1nccnc1C1CN(C(=O)c2c(C(C)C)noc2C)CCO1 (stereo unspecified)	.	32	.	.
CCOC(=O)N1CCC(NC(=O)c2cc3ccccc3s2)CC1	.	.	.	.
COc1cc(CO)ccc1OCc1nc2ccccc2nc1C	.	.	.	.
Cc1ccc(Cn2c(C(=O)O)c(CNCc3ccco3)c3ccccc32)cc1	.	.	.	.
c1ccc(COc2ncnc3scc(-c4ccccc4)c23)cc1	.	.	.	.
SMILES	USP10 block	USP8 inh	USP7 inh	UCHL1 inh
CC1CN(C(=O)c2c[nH]c3ccccc3c2=O)CC(C)(C)O1 (stereo unspecified)	.	.	.	.
O=C(Nc1ccc(NC(=O)c2ccccc2O)cc1)Nc1ccc(OCc2ccccc2)cc1	61	91	.	.
O=C(Nc1ccc2c(c1)OCO2)c1cncc(NS(=O)(=O)c2ccccc2)c1	.	70	.	.
Cc1cccc(NC(=O)Nc2ccc(C)n(CC(=O)Nc3ccccc3)c2=O)c1	.	.	.	.
NS(=O)(=O)c1ccc(CCNC(=O)CSc2nc3ccccc3c(=O)n2Cc2ccc3c(c2)OCO3)cc1	.	53	.	.
O=C(Cc1nnc(NC(=O)Nc2ccc3c(c2)OCO3)s1)NCc1ccccc1	34	48	.	.
Cc1oc(C2CC2)cc1C(=O)N1CCC2(CC1)CC1(CO2)Nc2ccccc2-n2cccc21 (stereo unspecified)	.	92	.	.
CS(=O)(=O)N1CCc2cc(NS(=O)(=O)c3ccc4c(c3)OCCO4)ccc21	.	.	.	.
O=c1ccn(-c2ccccc2)nc1-c1nc(-c2ccc(Br)cc2)no1	.	62.1	.	.
O=C(c1cccc(F)c1)N1CCC2(CC1)COCCN(c1ncccn1)C2	.	.	.	.
